The text below walks through data of PubChem BioAssay (Tox21).

Assay [1] is described as follows: Nuclear factor erythroid 2-related factor 2/antioxidant responsive element (Nrf2/ARE) small molecule agonists: qHTS cell viability counter screen in human keratinocytes (AID 1919968; active means well fitted curve in the direction sought with a large enough effect in the repeat runs; an effect the other way counts as inactive or inconclusive; further: nearly all actives have a fitted effect of over 55% in size). Summed up:
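KeratinoSens HaCaT cells, 1,500/well, preincubated 5 h, then exposed to compounds in DMSO for 23 h at 37 C/5% CO2. Viability read as CellTiter-Fluor fluorescence after 1 h, in the same wells as the ARE-luciferase read.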

Assay [2] in a line: Nuclear factor erythroid 2-related factor 2/antioxidant responsive element (Nrf2/ARE) small molecule agonists: luciferase reporter gene qHTS assay in human keratinocytes (AID 1919969). Further: nearly all actives have a fitted effect of over 35% in size. Further: potency means the concentration at half of the fitted maximal effect. On the technique in general: A reporter such as luciferase makes a cellular process visible.
The target of assay [3] is Gonadotropin-releasing hormone receptor (Homo sapiens) (UniProt P30968). In words: Human gonadotropin-releasing hormone receptor (GnRHR) small molecule agonists, calcium flux assay in GnRHR-HEK293 cells (AID 1920063). Further: nearly all actives have a fitted effect of over 35% in size. Summed up: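 HEK293 cells stably expressing human GnRHR were dye-loaded for 1 h at 37 C. Compound was added in agonist mode and fluorescence (Ex/Em 480/540) recorded kinetically for 3 min. Fifteen concentrations, triplicates.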
Gonadotropin-releasing hormone receptor (Homo sapiens), sequence (P30968 whole entry, looked up): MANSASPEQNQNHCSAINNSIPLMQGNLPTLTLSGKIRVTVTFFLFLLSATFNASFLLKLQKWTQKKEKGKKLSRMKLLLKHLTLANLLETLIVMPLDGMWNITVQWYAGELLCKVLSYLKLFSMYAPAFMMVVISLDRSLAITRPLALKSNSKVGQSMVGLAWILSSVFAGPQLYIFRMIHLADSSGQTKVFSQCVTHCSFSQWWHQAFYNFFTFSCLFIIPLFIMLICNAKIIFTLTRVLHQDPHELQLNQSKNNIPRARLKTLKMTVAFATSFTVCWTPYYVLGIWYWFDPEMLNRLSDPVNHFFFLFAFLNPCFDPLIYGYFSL

For assay [4], the target named is KiSS-1 receptor (Homo sapiens) (UniProt Q969F8). In words: Human kisspeptin (KISS1R) small molecule agonists, calcium flux assay in KISS1R-HEK293 cells (AID 1920064; active means well fitted curve in the direction sought with a large enough effect in the repeat runs; an effect the other way counts as inactive or inconclusive). Summed up:
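HEK293 cells stably expressing human KISS1R were loaded with calcium dye for 1 h at 37 C, then given compound; fluorescence (Ex/Em 480/540) was read kinetically for 3 min. Fifteen concentrations, triplicate.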
In general terms: Calcium assays in cells follow changes in intracellular calcium, usually with a dye or a luminescent sensor.

Assay [5] can be described thus: G protein-coupled receptor (GPCR) small molecule agonists, calcium flux assay: HEK293 wild type cell line counter screen (AID 1920065). The gist of the method: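 Wild-type HEK293 cells plated 18 h, loaded with calcium dye 1 h at 37 C, then compounds added in agonist mode (ATP as positive control). Kinetic fluorescence Ex/Em 480/540 recorded 3 min at 1 sec intervals; 15 concentrations, triplicate.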

The nature of assay [6]: p53 small molecule agonists, cell-based qHTS assay with human liver microsomes (AID 1963577).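 Further: p53 response element beta-lactamase reporter cells with liver microsomes plus NADPH.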 Summed up:
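With metabolic activation: human liver microsomes (0.5 mg/mL final) plus NADPH (0.5 mg/mL final) added alongside compounds to p53RE-bla cells; 16 h 37 C exposure; beta-lactamase read by LiveBLAzer fluorescence.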
(Quantitative high-throughput screening tests each substance at several concentrations.)

The nature of assay [7]: p53 small molecule agonists, cell-based qHTS assay with rat liver microsomes (AID 1963578). Summed up:
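Metabolic activation by rat liver microsomes and NADPH, each 0.5 mg/mL final, added right after compounds to p53RE-bla reporter cells (4,000/well, plated 5 h earlier). 16 h at 37 C, then LiveBLAzer substrate for 2 h at room temperature in the dark; fluorescence read-out.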

Assay [8] can be described thus: p53 small molecule agonists, cell-based qHTS assay with human liver microsomes: qHTS cell viability counter screen (AID 1963579). Further: nearly all actives have a fitted effect of over 45% in size. The gist of the method: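 Metabolic activation used human liver microsomes and NADPH, both 0.5 mg/mL final, over 16 hours at 37 C on p53RE-bla cells (4,000/well). Cytotoxicity measured by CellTiter-Glo luminescence, 30 min at room temperature.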

Assay [9] can be described thus: p53 small molecule agonists, cell-based qHTS assay with rat liver microsomes: qHTS cell viability counter screen (AID 1963580). Further: nearly all actives have a fitted effect of over 45% in size. Summed up: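 Viability is assessed in parallel with the p53 reporter read: HCT-116 p53RE-bla cells receive compounds plus rat microsomes and NADPH (0.5 mg/mL final apiece), incubate 16 h at 37 C, and then CellTiter-Glo luminescence is recorded.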

Assay [10] can be described thus: p53 small molecule agonists, cell-based qHTS assay: qHTS cell viability counter screen (AID 1963581). Further: nearly all actives have a fitted effect of over 45% in size. The gist of the method:
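p53RE-bla HCT-116 cells, compounds added 5 h after plating and incubated 16 h at 37 C. Cytotoxicity measured in the same wells as intracellular ATP by CellTiter-Glo luminescence after 30 min at room temperature.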

Assay [11] in a line: p53 small molecule agonists, cell-based qHTS assay (AID 1963582; active means well fitted activation curve with a large enough effect in the signal ratio in the repeat runs, not every such curve was filed as active; the % refers to the signal ratio). The gist of the method: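 p53RE-bla reporter cells, compounds added in DMSO after 5 h plating, incubated 16 h at 37 C. Beta-lactamase read via 2 h room-temperature LiveBLAzer B/G FRET substrate, fluorescence intensity.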
For assay [12], the target named is 5-hydroxytryptamine receptor 2A (Homo sapiens) (UniProt P28223). In words: 5-hydroxytryptamine receptor 2A (HTR2A) small molecule antagonists, cell-based qHTS assay (AID 1963586). Further: nearly all actives have a fitted effect of over 45% in size. Summed up:
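Antagonist-mode intracellular calcium assay: DOI (4 nM) added after 5 min compound pre-incubation at room temperature to dye-loaded HTR2A-CHO cells. Fluorescence followed for 3 min, sampled every second.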

Assay [13] has the same target. In words: 5-hydroxytryptamine receptor 2A (HTR2A) small molecule agonists, cell-based qHTS assay (AID 1963587). Further: nearly all actives have a fitted effect of over 30% in size. Summed up:
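CHO cells stably expressing human HTR2A, plated 18 h, loaded with calcium dye 1 h at 37 C. Agonist mode: compounds added and intracellular calcium fluorescence recorded kinetically for 2 min at 1 sec intervals.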

The target in assay [14] is Muscarinic acetylcholine receptor M1 (Homo sapiens) (UniProt P11229). The assay is described as follows: Cholinergic receptor muscarinic 1 (CHRM1) small molecule antagonists, cell-based qHTS assay (AID 1963588). Further: nearly all actives have a fitted effect of over 40% in size. The gist of the method: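 CHRM1-CHO calcium-flux assay, antagonist mode. Cells were seeded 18 h, dye-loaded 1 h at 37 C and given compound for 5 min at RT, then acetylcholine was added at 50nM. FDSS fluorescence was read 3 min; 15 concentrations, three runs.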
Muscarinic acetylcholine receptor M1 (Homo sapiens), sequence (P11229 whole entry, looked up): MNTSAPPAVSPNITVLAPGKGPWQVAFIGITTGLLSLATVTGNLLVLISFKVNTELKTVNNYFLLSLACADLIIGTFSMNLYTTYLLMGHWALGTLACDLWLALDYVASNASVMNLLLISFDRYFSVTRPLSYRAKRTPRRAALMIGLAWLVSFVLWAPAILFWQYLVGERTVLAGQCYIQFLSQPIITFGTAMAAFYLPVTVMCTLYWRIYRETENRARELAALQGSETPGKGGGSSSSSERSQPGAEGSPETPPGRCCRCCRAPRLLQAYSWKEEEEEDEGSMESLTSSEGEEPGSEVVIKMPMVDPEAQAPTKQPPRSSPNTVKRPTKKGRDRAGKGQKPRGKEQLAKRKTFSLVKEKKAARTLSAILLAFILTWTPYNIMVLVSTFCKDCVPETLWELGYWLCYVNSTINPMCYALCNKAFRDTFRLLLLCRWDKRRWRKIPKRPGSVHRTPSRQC

The target is the same in assay [15]. The assay is described as follows: Cholinergic receptor muscarinic 1 (CHRM1) small molecule agonists, cell-based qHTS assay (AID 1963589). Further: nearly all actives have a fitted effect of over 35% in size. The gist of the method: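 CHO cells stably expressing human CHRM1 were loaded with calcium dye for 1 h at 37 C, then compound was added in agonist mode. Intracellular calcium fluorescence was followed kinetically at 1 s intervals. Fifteen concentrations were tested in three independent runs.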

A short description of assay [16]: cAMP Responsive Elements (CRE) small molecule agonists, cell-based qHTS assay (AID 1963590). The gist of the method:
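CRE-bla HEK 293T cells, 2,000/well in DMEM with 10% dialyzed FBS and 25 mM HEPES, pre-incubated 18 h at 37 C, then exposed to compound 3 h at 37 C. Beta-lactamase reporter read with LiveBLAzer B/G FRET substrate after 2 h at room temperature.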

A short description of assay [17]: cAMP Responsive Elements (CRE) small molecule antagonists, cell-based qHTS assay (AID 1963591; active means well fitted inhibition curve with a large enough effect in the signal ratio in the repeat runs, not every such curve was filed as active; the % refers to the signal ratio). Summed up:
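CRE-bla HEK293T cells plated 18 h, then given compound plus NKH477 at 0.25 uM final for 3 h at 37C. Beta-lactamase reporter read with LiveBLAzer B/G FRET substrate after 2 h at room temperature.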

The target of assay [18] is Beta-2 adrenergic receptor (Homo sapiens) (UniProt P07550). The assay is described as follows: Adrenergic beta2 receptor (ADRB2) small molecule antagonists, cell-based qHTS assay (AID 1963592). Further: series mostly up to about 92 µM; nearly all actives have a fitted effect of over 50% in size. The gist of the method: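 Cells (CHO, stable ADRB2 overexpression) incubated 18-20hr at 37C; compounds added from DMSO; agonist mix (1nM isoproterenol, 100uM IBMX, 25uM Ro-20-1724) added; 0.5hr RT; d2-cAMP and anti-cAMP-cryptate added; 1hr RT; 665/615 nm read.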
Beta-2 adrenergic receptor (Homo sapiens), sequence (P07550 whole entry, looked up): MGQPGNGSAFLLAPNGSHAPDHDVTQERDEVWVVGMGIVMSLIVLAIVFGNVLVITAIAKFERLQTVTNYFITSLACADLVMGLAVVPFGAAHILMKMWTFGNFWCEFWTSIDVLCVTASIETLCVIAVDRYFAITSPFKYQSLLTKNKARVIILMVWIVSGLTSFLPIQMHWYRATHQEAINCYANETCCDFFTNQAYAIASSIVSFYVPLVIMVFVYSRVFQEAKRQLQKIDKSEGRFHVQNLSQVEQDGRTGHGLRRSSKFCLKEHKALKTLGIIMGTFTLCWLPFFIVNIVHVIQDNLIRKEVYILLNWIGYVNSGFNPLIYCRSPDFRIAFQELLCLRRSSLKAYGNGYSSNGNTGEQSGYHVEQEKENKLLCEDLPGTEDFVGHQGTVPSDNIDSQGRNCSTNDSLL

In assay [19] the target is D(2) dopamine receptor (Homo sapiens) (UniProt P14416). In words: Dopamine D2 receptor (DRD2) small molecule antagonists, cell-based qHTS assay (AID 1963595; active means well fitted inhibition curve with a large enough effect in the signal ratio in the repeat runs, with a control signal flat; the % refers to the signal ratio). The gist of the method:
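HEK293 cells stably expressing DRD2 were preincubated with 0.1 mM Ro20-1724, then with compound for 10 min at room temperature. Cells were stimulated with 200 nM NKH477 plus 12 nM quinpirole for 30 min, and cAMP was read by HTRF.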

For assay [20] the target is unchanged. The assay is described as follows: Dopamine D2 receptor (DRD2) small molecule agonists, cell-based qHTS assay (AID 1963594). Further: nearly all actives have a fitted effect of over 35% in size. Further: potency means the concentration at half of the fitted maximal effect. Summed up: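 HEK293 cells stably expressing human DRD2, pre-treated with PDE inhibitor Ro20-1724 (0.1 mM final) and compound 10 min at room temperature, then stimulated with NKH477 (200nM […]) for 30 min. cAMP read by HTRF (665/620 nm).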

Values without a mark were called inactive. Inconclusive results are not listed. The source made the active and inactive calls. Unless noted, the call rests on the fitted dose curve.
On the % scale 0 is the no-effect control and ±100 the full control effect.

D(2) dopamine receptor (Homo sapiens), sequence (P14416 whole entry, looked up): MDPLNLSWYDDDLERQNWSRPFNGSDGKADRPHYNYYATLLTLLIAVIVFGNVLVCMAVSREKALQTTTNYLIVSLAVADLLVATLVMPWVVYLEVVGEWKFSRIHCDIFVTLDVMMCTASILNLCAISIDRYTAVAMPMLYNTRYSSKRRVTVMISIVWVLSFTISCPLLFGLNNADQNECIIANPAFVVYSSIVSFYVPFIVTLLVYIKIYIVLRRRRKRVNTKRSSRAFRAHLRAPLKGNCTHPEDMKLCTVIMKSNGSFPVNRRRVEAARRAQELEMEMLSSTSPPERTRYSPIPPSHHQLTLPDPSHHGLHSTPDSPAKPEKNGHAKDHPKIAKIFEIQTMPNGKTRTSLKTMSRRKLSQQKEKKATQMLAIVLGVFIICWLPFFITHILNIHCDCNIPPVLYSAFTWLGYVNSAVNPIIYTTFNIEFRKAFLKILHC
5-hydroxytryptamine receptor 2A (Homo sapiens), sequence (P28223 whole entry, looked up): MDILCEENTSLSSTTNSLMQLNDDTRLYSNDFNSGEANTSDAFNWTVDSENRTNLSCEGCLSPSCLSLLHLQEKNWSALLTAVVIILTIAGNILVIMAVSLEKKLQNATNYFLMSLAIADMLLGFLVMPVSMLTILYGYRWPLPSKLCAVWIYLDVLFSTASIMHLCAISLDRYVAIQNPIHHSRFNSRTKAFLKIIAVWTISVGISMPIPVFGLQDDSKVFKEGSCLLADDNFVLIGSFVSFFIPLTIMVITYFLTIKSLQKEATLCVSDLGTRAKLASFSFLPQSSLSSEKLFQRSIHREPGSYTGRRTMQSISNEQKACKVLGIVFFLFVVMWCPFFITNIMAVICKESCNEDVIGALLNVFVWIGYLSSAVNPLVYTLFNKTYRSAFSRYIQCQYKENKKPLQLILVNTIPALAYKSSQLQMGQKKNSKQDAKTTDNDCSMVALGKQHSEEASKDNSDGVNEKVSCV
KiSS-1 receptor (Homo sapiens), sequence (Q969F8 whole entry, looked up): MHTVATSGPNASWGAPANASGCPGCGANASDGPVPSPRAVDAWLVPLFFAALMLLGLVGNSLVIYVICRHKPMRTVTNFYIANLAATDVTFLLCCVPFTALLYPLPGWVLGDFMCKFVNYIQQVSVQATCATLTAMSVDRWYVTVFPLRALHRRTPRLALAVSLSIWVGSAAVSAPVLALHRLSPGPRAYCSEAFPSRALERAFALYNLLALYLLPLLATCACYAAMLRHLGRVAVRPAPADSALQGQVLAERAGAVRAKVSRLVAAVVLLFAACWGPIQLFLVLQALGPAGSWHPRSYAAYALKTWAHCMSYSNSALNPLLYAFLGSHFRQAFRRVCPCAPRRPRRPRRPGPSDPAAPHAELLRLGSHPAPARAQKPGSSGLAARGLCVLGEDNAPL

Turning to `Cc1cccc(C)c1NC(=O)c1ccccc1C(=O)O`, the Potency result in [1], in assay [2], in assay [3], in assay [6], in assay [7] and in assay [8] was “inactive” each time. Further, the Potency result in assay [9], in assay [10], in assay [11], in [12], in [13] and in assay [14] was “inactive” each time. In addition, the Potency result in assay [15], in assay [16], in [17], in [18] and in assay [19] was “inactive” throughout. Besides, the outcome in assay [4] and in [5] was inactive.

Turning to `CCCCCCCCCCc1ccccc1`, the Potency result in [1], in [2], in [3], in [6], in assay [7] and in [8] was “inactive” each time. Besides, the Potency entry in assay [9], in assay [10], in assay [11], in [12], in assay [13] and in [14] was “inactive” each time. Also, the Potency entry in [15], in [16], in assay [17], in assay [18] and in assay [19] was “inactive” each time. The outcome in assay [4] and in assay [5] was inactive.

On to `CCOC(=O)Oc1ccc(CCNC(=O)[C@H](CCSC)NC(C)=O)cc1OC(=O)OCC`, for which the Potency result in assay [1], in assay [2], in [3], in assay [6], in assay [7] and in assay [8] was “inactive” throughout. Besides, the Potency entry in assay [9], in [10], in [11], in assay [12], in assay [13] and in assay [14] was “inactive” in each case. Further, the Potency entry in [15], in [16], in [17], in assay [18] and in [19] was “inactive” in each case. In addition, the outcome in assay [4] and in assay [5] was inactive. For the same compound, the Potency in assay [20] is 2.37 µM (active).

On to `C=C(C)C(=O)OCCOCC`, for which the Potency result in assay [1], in assay [3], in assay [6], in assay [7], in [8] and in assay [9] was “inactive” in each case. Moreover, the Potency entry in assay [10], in [11], in assay [12], in assay [13], in assay [14] and in [15] was “inactive” throughout. Also, the Potency entry in [16], in [17], in [18] and in [19] was “inactive” throughout. Besides, in assay [2], the Potency was 54.7 µM (active). The outcome in assay [4] and in [5] was inactive.

Take `CCCCN(CCCC)C(C(N)=O)c1ccc(OC)cc1` (stereo unspecified): the Potency entry in assay [1], in [2], in assay [3], in assay [6], in assay [7] and in [8] was “inactive” throughout. Further, the Potency entry in [9], in [10], in assay [11], in assay [12], in assay [13] and in assay [14] was “inactive” each time. Also, the Potency result in [15], in [16], in assay [17], in [18], in [20] and in assay [19] was “inactive” throughout. The outcome in assay [4] and in assay [5] was inactive.

With `CCC(=O)CC(C)CC` (stereo unspecified), the activity change, negative = cytotoxicity in assay [1] is 1.61% [at 0.349 µM]; in assay [8], -9.86% [at 0.249 µM]; in assay [9], 1.72% [at 0.249 µM]; in [10], 22.9% [at 0.249 µM]. In assay [2], the activity, positive = activation was -3.45% [at 0.349 µM]. Besides, in assay [3], the activity change was -1.45% [at 0.217 µM, hits give high values]. The activation in assay [4] is -1.52% [at 0.29 µM]; in assay [5] it was -0.478% [at 0.217 µM]; in assay [6], -0.0354% [at 0.249 µM]; in assay [7], -2.6% [at 0.249 µM]; in [11] it was 5.1% [at 0.249 µM]; in [13], 6.03% [at 0.292 µM]. Further, the activation in assay [15] is 0.0292% [at 0.29 µM]; in assay [16] it was 0.0521% [at 0.349 µM]. The activity, negative = inhibition in assay [12] is 14.6% [at 0.233 µM]; in assay [14], -17.2% [at 0.232 µM]. For the same compound, the activity change, negative = inhibition was 1.08% [at 0.349 µM] in assay [17], 7.63% [at 0.349 µM] in [18] and 8.77% [at 0.348 µM] in assay [19].
